In PubChem BioAssay AID743342 (Broad Institute, 2014):
Potency and affinity values are given separately. Activity calls are given as the source filed them.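 Rule for the calls: active = every replicate test run was called active, each showing a signal decrease within twice the top valid dose; inconclusive = replicate test runs disagree on the call; inactive = every test run inactive, including signal moving upward.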

System: Drosophila bursicon receptor LGR2 (rickets)
Test: LGR2 antagonists, dose response, cell-based, HEK293, CRE-luciferase reporter, cherry pick (AID 743342)
Settings: bursicon antagonist, 4 h; series mostly up to 35 µM

outcome, inactive:
Cc1ccc(S(=O)(=O)Nc2ccc3c(c2)C(=O)N([C@H](C)CO)C[C@@H](C)[C@H](CN(C)S(=O)(=O)c2cccs2)OCCCC[C@@H](C)O3)cc1
C[C@@H]1CN([C@@H](C)CO)C(=O)c2cc(NS(C)(=O)=O)ccc2O[C@@H](C)CCCCO[C@@H]1CN(C)Cc1ccc(C(F)(F)F)cc1
C[C@H](CO)N1C[C@H](C)[C@H](CN(C)C(=O)Cc2ccccc2)OCCCC[C@H](C)Oc2ccc(NC(=O)Nc3ccc(C(F)(F)F)cc3)cc2C1=O
COc1ccc(S(=O)(=O)Nc2ccc3c(c2)C(=O)N([C@@H](C)CO)C[C@@H](C)[C@H](CN(C)C(=O)Nc2cccc4ccccc24)OCCCC[C@H](C)O3)cc1
C[C@@H]1CCCCO[C@H](CN(C)CC2CCCCC2)[C@H](C)CN([C@H](C)CO)C(=O)c2cc(NS(=O)(=O)c3ccccc3)ccc2O1
CC(C)NC(=O)Nc1ccc2c(c1)C(=O)N([C@H](C)CO)C[C@@H](C)[C@H](CN(C)S(C)(=O)=O)OCCCC[C@H](C)O2
COc1ccc(S(=O)(=O)Nc2ccc3c(c2)C(=O)N([C@@H](C)CO)C[C@H](C)[C@@H](CN(C)C(=O)Nc2cccc4ccccc24)OCCCC[C@H](C)O3)cc1
COc1ccc(S(=O)(=O)Nc2ccc3c(c2)C(=O)N([C@H](C)CO)C[C@H](C)[C@H](CN(C)S(=O)(=O)c2ccc(F)cc2)OCCCC[C@@H](C)O3)cc1
Cc1noc(C)c1S(=O)(=O)Nc1ccc2c(c1)C(=O)N([C@H](C)CO)C[C@H](C)[C@H](CN(C)C(=O)Nc1ccc(F)cc1)OCCCC[C@@H](C)O2
